Screening data deposited in PubChem by several laboratories.
PfHsp40 rescue = rescue of yeast from PfHsp40 toxicity, primary screen, S. cerevisiae, ATP luminescence. S. cerevisiae expressing PfHsp40, growth rescue. 340,000 compounds, 0.68% hits. growth rescue, % at 12.5 µM; in the data active means growth rescue above about 28%, passing the limit was not always enough;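 further: yeast W303a lacking pdr1 and pdr3 grown in galactose medium; growth measured after three days at 30 °C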
CCHF vOTU inh = CCHFV vOTU protease inhibitors, primary screen, biochemical, Pep-AMC substrate, fluorescence. inhibition, % at 11.5 µM. 370,000 compounds, 0.55% hits; in the data active means inhibition above about 30%
PrP UTR inh = inhibition of PrP 5' UTR reporter expression. cell-based PrP 5' UTR mRNA reporter, plate reader. inhibition, % (concentration not given with the values). 340,000 compounds, 0.35% hits; in the data active means inhibition above about 52%
ugtP null kill = growth inhibition of ugtP-null S. aureus, primary screen, RN4220 ugtP deletion, OD600; 16 h; growth inhibition, % (no concentration beside the values); 330,000 compounds, 0.54% hits; in the data active means growth inhibition above about 68%
PrPC surface inh = inhibitors of human cell surface prion protein PrPC, primary screen, cell-based, TR-FRET. 370,000 compounds, 0.43% hits. inhibition, % at 13.8 µM. TR-FRET read-out. Major prion protein (Homo sapiens), P04156; in the data active means inhibition above about 24%
Sa RN4220 lethal = growth inhibition of S. aureus RN4220, primary screen, OD600. 16 h. inhibition, % (concentration not given with the values). 330,000 compounds, 0.33% hits. AID 1259311, 2017; in the data active means inhibition above about 85%
A number is an active result; – = inactive; · = no result shown; + = active, no number. Shown are actives, neighbours in structure and some others; about 2.1% of the full set was active somewhere.

SMILES | PfHsp40 rescue | CCHF vOTU inh | PrP UTR inh | ugtP null kill | PrPC surface inh | Sa RN4220 lethal
OC(Cn1cncn1)(c1ccc(F)cc1)c1ccc(Cl)cc1 (stereo unspecified) | 108.3 | – | – | – | – | –
COc1cc(-c2ccc3c(=O)c4ccccc4n(C)c3c2)cc(OC)c1OC | 28 | – | – | · | – | ·
Nc1cc(=O)[nH]c(SCc2cccc3ccccc23)n1 | – | – | – | – | – | –
CCC(C)C(N)c1cn(C(CCC(=O)O)C(=O)N2CCNCC2)nn1 (stereo unspecified) | · | · | · | – | · | –
Cc1nn(-c2ccccc2)c(N)c1C1(O)C(=O)N(C(C)C)c2ccccc21 (stereo unspecified) | – | – | – | – | – | –
O=[N+]([O-])c1ccc2c(c1)C(=NO)c1ccccc1-2 | · | · | · | 97 | · | –
COc1ccc(C=NNC(=O)c2nc(-c3ccccc3)n(-c3ccccc3)n2)c(O)c1 | · | · | · | – | · | –
CCN(CC)S(=O)(=O)c1cccc(-c2nn(-c3ccccc3)cc2/C=C(\C#N)C(=O)NCc2ccco2)c1 | – | – | – | – | – | –
CC1(C)CC(=O)C=C(Nc2ccccn2)C1 | – | – | – | – | – | –
CCCNC(=O)c1ccc2c(=O)c(O)c(-c3ccc(Cl)c([N+](=O)[O-])c3)[nH]c2c1 | 210 | – | – | · | – | ·
O=S(=O)(c1ccccc1)N1CCN(c2ncnc3scc(-c4ccccc4)c23)CC1 | – | – | – | 98.2 | – | 96.1
COc1ccc(NC(=S)NC(=O)/C=C/c2cccs2)cc1 | – | – | – | 84 | – | –
CCn1cc(C(=O)O)c(=O)c2cc(F)c(N3CCN(C(=O)Nc4ccccc4)CC3)cc21 | – | – | – | 96 | – | –
CC1(Cc2ccccc2OC(F)(F)F)C(=O)Nc2ccc(S(=O)(=O)NC3CCCCC3)cc21 (stereo unspecified) | · | – | · | · | – | ·
COc1ccccc1NC(=S)NC(=O)/C=C/c1cccs1 | – | – | – | + | – | –
CCOc1cccc(-c2c(C(=O)NN=Cc3ccsc3)nnn2-c2nonc2N)c1 | · | · | · | – | · | –
CCCCCCCCCCCCCCCCn1cc[n+](CC(C)=O)c1 | – | · | – | 101 | · | 100
O=[N+]([O-])c1ccc(C=NNc2cc(Cl)nc(-c3ccccc3)n2)cc1 | · | · | · | – | · | –
CC(C)c1ccc(OCC(=O)Nc2cccc3c2CCCC3)cc1 | – | – | – | 95.7 | – | –
Cc1ccc(S(=O)(=O)N2CCN(CC(=O)NN=Cc3ccco3)CC2)cc1 | · | · | · | – | · | –
Cc1cc(C)cc(NC(=O)c2ccc([N+](=O)[O-])o2)c1 | – | – | – | 94 | – | 93
C=C(Cl)CSC(=S)N(CC)CC | – | – | – | – | – | –
N#C/C(=C/c1cn(-c2ccccc2)nc1-c1cccc(OCc2ccc(F)cc2)c1)C(=O)NCCCn1ccnc1 | – | – | – | – | – | –
O=C(N/C(=C/c1ccc(Br)cc1)C(=O)N1CCOCC1)c1ccco1 | – | – | – | – | – | –
CC(=NNC(=S)N1CCC1)c1ccccn1 | 34 | – | – | · | – | ·
SMILES | PfHsp40 rescue | CCHF vOTU inh | PrP UTR inh | ugtP null kill | PrPC surface inh | Sa RN4220 lethal
Brc1ccc(CSc2nnc(Cc3c[nH]c4ccccc34)o2)cc1 | 37 | – | – | – | – | –
Cc1cc(C)cc(NC(=O)CN(C)S(=O)(=O)c2cccc3nsnc23)c1 | – | – | – | – | – | –
Oc1ccccc1N=Cc1c(O)ccc2oc3c(c12)CCCC3 | 190 | – | – | · | – | ·
CC(=O)c1cccc(NC(=O)c2ccc([N+](=O)[O-])o2)c1 | – | – | – | 91 | – | –
Cc1[nH]c2ccccc2c1C=NNC(=O)CNC(=O)Cc1ccccc1 | · | · | · | – | · | –
CC(C)(C)c1cc(OC(=O)C2CCCC2)ccc1O | – | – | – | – | – | –
C/C(=N\NC(=S)NCc1ccccc1)c1cccc(Br)c1 | 136 | – | – | · | – | ·
Nc1nc2sc3c(c2c(=O)s1)CCCC3 | 289.7 | – | – | – | – | –
